Each structure is given as a SMILES string. Calls of active or inactive are those of the source. Calls follow the shape of the full dose curve.
% is scaled to controls: 0 for no effect and ±100 for the full control effect.

This test is described as follows: qHTS assay to identify small molecule agonists of the estrogen related receptor (ERR) signaling pathway from Tox21 library (AID 1224849). Also: nearly all actives have a fitted effect of over 15% in size. The following applies: ERR reporter cell line, ONE-Glo luciferase, 18 h; at 92.4 µM (top of the series) unless noted. The source says: National Center for Advancing Translational Sciences [NCATS]
NIH Chemical Genomics Center [NCGC]
U.S. Environmental Protection Agency [EPA]
National Institutes of Environmental Health Sciences [NIEHS]
National Toxicology Program [NTP]
Estrogen related receptors (ERRs), the first orphan nuclear receptors discovered, play an important role in the control of cellular energy metabolism. ERRs are required for high-energy production in response to the environmental challenges. ERR-alpha was also identified as an adverse marker for breast cancer progression; ERR-alpha-positive tumors have a poor prognosis. To screen and to identify environmental compounds that perturb the ERR signaling pathways could provide valuable information for potential therapeutic or preventive measures in the treatment of metabolic disease. For identifying ERR agonists, ERR cell line (provided by NTP) has been used to screen Tox21 10K library.
The ERR cells were dispensed at 2,000 cells/5 ul/well in 1536-well white plates using a Multidrop dispenser. After the assay plates were incubated at a 37 C/5% CO2 incubator for 6 hours, 23 nL of compounds dissolved in DMSO, positive and negative controls or DMSO only was transferred to the assay plate by a pin tool. The plates were incubated at 37 C for 18 hours. 4 ul/well of One-Glo reagent was added into the assay plates using a Flying Reagent Dispenser. After 30-minute incubation at room temperature, the luminescence intensity in the plates was measured using a ViewLux plate reader.
Background: qHTS replaces the single test concentration by a dilution series.
`CC(Cc1ccc(O)c(O)c1)C(C)Cc1ccc(O)c(O)c1` (stereo not given): the activity change, positive = activation was -42.5% (inactive). Turning to `CCCCCCCCCCCCCCCCC(C(=O)O)C(O)(CC(=O)O)C(=O)O` (stereo not given), the activity change, positive = activation is -3.01% [at 42.5 µM] (inactive). `CCCC(C)C=O` (stereo not given): the activity change, positive = activation is 4.95% (inactive). With `c1ccc(-c2ccc(C(c3ccccc3)n3ccnc3)cc2)cc1` (stereo not given), the activity change, positive = activation is -54.4% [at 42.5 µM] (inactive). Regarding `CCOC(=O)C1=NN(c2ccc(Cl)cc2Cl)C(C)(C(=O)OCC)C1` (stereo not given), the activity change, positive = activation is -36.6% (inactive).

On to `C[C@H]1O[C@@H](O[C@H]2CC[C@@]3(C)[C@H](CC[C@@H]4[C@@H]3C[C@@H](O)[C@]3(C)[C@@H](C5=CC(=O)OC5)CC[C@]43O)C2)C[C@H](O)[C@@H]1O[C@H]1C[C@H](O)[C@H](O[C@H]2C[C@H](O)[C@H](O[C@@H]3O[C@H](CO)[C@@H](O)[C@H](O)[C@H]3O)[C@@H](C)O2)[C@@H](C)O1`, for which the activity change, positive = activation was -54.9% [at 42.5 µM] (inactive). As to `Nc1ccc2c(S(=O)(=O)O)cccc2c1S(=O)(=O)O`, the activity change, positive = activation is -1.51% [at 42.5 µM] (inactive).

For the molecule `Clc1nc(C(Cl)(Cl)Cl)c(Cl)c(Cl)c1Cl`, the activity change, positive = activation was -54% (inactive).

Consider `CCCCCCCCCCCCCCCCCCNC(=O)OC1CCN(C(=O)OC[C@H](COC(=O)N(Cc2cccc[n+]2CC)C(=O)c2ccccc2OC)OC)CC1`, for which the activity change, positive = activation was -55.2% [at 42.5 µM] (inactive). Regarding `O=C1c2ccccc2C(=O)c2c(Cl)cccc21`, the activity change, positive = activation was 1.21% [at 42.5 µM] (inactive). Take `CC(C)(C)C1=CC(=O)C(C(C)(C)C)=CC1=O`: the activity change, positive = activation is -2.14% [at 42.5 µM] (inactive).

With `N#CCCOCCC#N`, the activity change, positive = activation is 1.08% (inactive).

For the molecule `O=C1C=CC(=O)N1c1cccc(N2C(=O)C=CC2=O)c1`, the activity change, positive = activation is -72.9% (inactive).

In the case of `Oc1ccc(C2(c3ccc(O)c(C4CCCCC4)c3)CCCCC2)cc1C1CCCCC1`, the activity change, positive = activation is -70.3% (inactive). Regarding `COC(=O)c1ccc([N+](=O)[O-])cc1`, the activity change, positive = activation was 1.35% (inactive). Then `CN1CCN(c2ccccc2/C=C2\SCCN(c3ccc(Cl)c(Cl)c3)C2=O)CC1`, with -79.7% (inactive); and `CCCCCc1ccc(O)cc1`, with 1.58% (inactive); and `C1CCSC1`, with 0.687% (inactive). For `CO[Si](OC)(c1ccccc1)c1ccccc1`, the activity change, positive = activation was -12.9% (inactive). Turning to `COc1cc(/C=C/C(=O)CC(=O)/C=C/c2ccc(O)c(OC)c2)ccc1O`, the activity change, positive = activation was -73.6% (inactive). Then `O=C(O)C[C@H](O)C[C@H](O)/C=C/c1c(C2CC2)nc2ccccc2c1-c1ccc(F)cc1`, with 31.2% [at 19 µM] (active). Consider `COc1ccc(OC)c(N=Nc2c(O)ccc3ccccc23)c1`, for which the activity change, positive = activation was -14.1% (inactive). With `Oc1ccc(Cl)cc1C1CCCC1`, the activity change, positive = activation was 6.21% (inactive). Under `Cc1cccc2c1ccc1ccccc12` stands -38.7% (inactive). On to `CCCCCCCCCCCCN1CCCC1=O`, for which the activity change, positive = activation is -16.7% (inactive). On to `Nc1c(Br)cc([N+](=O)[O-])cc1Br`, for which the activity change, positive = activation was -20.8% (inactive). On to `O[Si](c1ccccc1)(c1ccccc1)c1ccccc1`, for which the activity change, positive = activation is -39.7% (inactive). Take `SC1CCCCC1`: the activity change, positive = activation was 7.84% (inactive). Turning to `CN1CCN(CCCN2c3ccccc3Sc3ccc(C(F)(F)F)cc32)CC1`, the activity change, positive = activation is -69.1% [at 42.5 µM] (inactive). Consider `CCCCCCCCc1ccc(Nc2ccc(CCCCCCCC)cc2)cc1`, for which the activity change, positive = activation was -4.1% [at 42.5 µM] (inactive).

For `[Cl][Sc]([Cl])[Cl]`, the activity change, positive = activation is 0.963% (inactive). Under `O=C(Nc1ccccc1)c1cc(Cl)ccc1O` stands -16.2% (inactive). As to `Cc1c[nH]c(=O)[nH]c1=O`, the activity change, positive = activation was 0.0206% (inactive). Under `C/C=C/C(=O)C1=C(C)C=CCC1(C)C` stands -1.28% (inactive); under `CSc1ccc(O)cc1C`, -0.368% (inactive). For `CC(c1cc(C(C)(C)C)cc(C(C)(C)C)c1O)c1cc(C(C)(C)C)cc(C(C)(C)C)c1O`, the activity change, positive = activation is -15.4% (inactive). Turning to `O=C1CCCCCCCCCCCCCC1`, the activity change, positive = activation was 1.09% (inactive). With `CC(O)(c1ccc(Cl)cc1)c1ccc(Cl)cc1`, the activity change, positive = activation was -43.9% (inactive). As to `COc1cccc(-c2ccc(/C=C\CN3CCCCCC3)cc2Cl)c1`, the activity change, positive = activation is -20.2% (inactive). For the molecule `NC(=O)c1ccccc1Cl`, the activity change, positive = activation was 3.13% (inactive).

These data come from PubChem BioAssay (Tox21).
